# High-throughput results from PubChem.
# Epigenetic derep: epigenetic control regulation, reporter derepression; 0.2% of 280,000 active; murine LDR cells, GFP reporter derepression, 30 h; Potency, µM (highest dose often 53.9 µM), for the others: at the top dose GFP activation, hits mostly activators; AID 1865; note: % of control where 0% means no effect; nearly all actives have a fitted effect of over 60% in size
#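 Derepression of a silenced CMV-GFP reporter in murine LDR cells is scored by enumerating GFP-positive cells with a laser-scanning microplate cytometer after 30 hours of treatment at 37 C.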
# Vif-A3G inh: inhibitors of Vif-APOBEC3G interaction. Q9HC16. HeLa A3G-eYFP + Vif (tagged APOBEC3G with the HIV-1 protein that degrades it), YFP fluorescence, overnight. Potency, µM (doses to about 46.1 µM), for the others: top-dose activity, negative = active, actives largely listed as inhibitors. 0.076% of 410,000 active. AID 602310; note: % is set by controls: 0 for no effect and ±100 for the full control effect; nearly all actives have a fitted effect of over 60% in size
#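 HeLa cells stably expressing Vif and C-terminally eYFP-tagged A3G, seeded overnight at 37 deg C, then exposed to compound by pintool overnight at 37 deg C. Rise in yellow fluorescence (Ex 488/Em 500-530, Acumen) marks blocked Vif-driven A3G degradation.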
# Rango-impB inh: Rango-importin beta binding inhibition | Rango CFP/YFP FRET sensor + importin beta, 45 min | Potency, µM (series often up to 92.2 µM), for inactives: top-dose inhibition of complex formation | 0.031% of 340,000 active | AID 540263; calls by dose curve;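 note: 0% = DMSO wells and 100% = buffer wells lacking importin beta; nearly all actives have a fitted effect of over 15% in size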
# Target sequence (Q14974 whole entry, looked up): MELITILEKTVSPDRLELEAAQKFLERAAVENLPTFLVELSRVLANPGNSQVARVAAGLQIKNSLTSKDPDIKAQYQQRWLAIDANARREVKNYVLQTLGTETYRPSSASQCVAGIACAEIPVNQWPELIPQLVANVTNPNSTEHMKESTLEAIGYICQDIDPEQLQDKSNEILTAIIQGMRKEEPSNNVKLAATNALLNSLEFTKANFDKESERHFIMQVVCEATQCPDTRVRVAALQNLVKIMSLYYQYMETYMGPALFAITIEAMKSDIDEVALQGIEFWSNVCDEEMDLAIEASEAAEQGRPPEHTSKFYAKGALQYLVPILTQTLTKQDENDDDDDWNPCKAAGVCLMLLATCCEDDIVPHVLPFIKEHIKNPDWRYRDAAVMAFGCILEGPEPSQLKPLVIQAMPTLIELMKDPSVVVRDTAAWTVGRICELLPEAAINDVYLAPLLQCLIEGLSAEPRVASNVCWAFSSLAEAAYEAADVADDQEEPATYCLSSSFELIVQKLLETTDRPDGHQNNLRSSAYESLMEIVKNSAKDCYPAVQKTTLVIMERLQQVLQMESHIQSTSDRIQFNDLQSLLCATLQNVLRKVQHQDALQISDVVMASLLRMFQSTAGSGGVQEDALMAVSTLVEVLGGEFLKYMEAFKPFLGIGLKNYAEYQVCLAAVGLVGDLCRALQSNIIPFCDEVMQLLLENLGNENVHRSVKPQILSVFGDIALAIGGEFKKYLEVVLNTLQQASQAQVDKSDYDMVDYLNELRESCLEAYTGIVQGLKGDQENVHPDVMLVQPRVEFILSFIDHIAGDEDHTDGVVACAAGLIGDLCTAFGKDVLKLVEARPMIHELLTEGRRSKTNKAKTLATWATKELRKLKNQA
#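 FRET biosensor Rango (snurportin 1 IBB between N-terminal EYFP and C-terminal Cerulean), 50 nM in PBS/1 mM DTT/0.02% Tween-20/0.1% BSA, preincubated 5 min RT with compound; 0.125 microM importin beta added, 45 min RT, CFP/YFP FRET ratio read.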
# Rango release inh: inhibitors of RanGTP-induced Rango-importin beta complex dissociation; AID 540253; 0.071% of 340,000 active; Biochemical FRET Rango-importin beta, RanGTP-induced dissociation; Potency, µM (titrated, usually from 46.1 µM), inactives show at the highest dose activity change, negative = inhibition; O95149+P62826; calls by dose curve; note: % of control where 0% means no effect; nearly all actives have a fitted effect of over 45% in size
#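 Compounds sat 5 min at room temperature with 0.1 uM Rango biosensor plus 0.25 uM importin beta, then FRET pre-read. RanGTP-RCC1 (0.6 uM Ran, 2mM GTP, 0.2 uM RCC1) added for 45 min, and the CFP/YFP post-read measured blocked complex dissociation.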
# Vif-A3F inh: Vif-A3F binding inhibition; HeLa A3F-eYFP + Vif (tagged APOBEC3F with the HIV-1 protein that degrades it), YFP fluorescence increase; Potency, µM (top dose mostly 46.1 µM), for the others: at the top dose activity, negative = active; 0.2% of 390,000 active; AID 602313; note: % of control where 0% means no effect; nearly all actives have a fitted effect of over 65% in size
#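 HeLa cells stably expressing Vif plus C-terminally eYFP-tagged A3F were seeded, incubated overnight at 37 deg C, dosed with compound, incubated overnight again at 37 deg C. Yellow fluorescence (Ex 488/Em 500-530) reported blocked Vif-mediated A3F-eYFP degradation.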
# * hit, by the source's call; ? = inconclusive; . = no result shown; [ ] = dose if it differs, or a comment. Most compounds without a hit are left out; they make up all but 0.42% or so of the library. Unless noted, calls come from the whole dose curve; as a rule, active = well fitted curve in the direction sought with a large enough effect; inconclusive = small, poorly fitted or top-dose-only effect, or another doubt; inactive = no such curve, though single readings can be large; an effect the other way counts as inactive or inconclusive. Potency is the fitted concentration of half-maximal effect.
SMILES,Epigenetic derep,Vif-A3G inh,Rango-impB inh,Rango release inh,Vif-A3F inh
CCN(CC)c1ccc2cc(-c3nnc(-c4ccncc4)o3)c(=O)oc2c1,0.562µM*,1.6%,?,?,-417.7%
COCc1ccc(O)c2ncccc12,4.47µM*,10µM*,0.3%,12.5%,2.8%
O=S1(=O)CCO[C@H]2CCCC[C@@H]2N1Cc1ccc(Cl)cc1,.,0.3%,.,.,.
CN(C)c1ccc(/C=N/OC(=O)Nc2ccccc2)cc1,.,-0.5%,-1.6%,-5.5%,-10.9%
COc1cccc(Cn2c3ccc(NC(=O)CCc4ccc(F)cc4)cc3c(=O)n2C)c1,.,3.98µM*,.,.,.
CCS(=O)(=O)c1nn2c(N)c(/C=C3/C=CC(=O)C(OC)=C3)c(=O)nc2s1,0.9%,-8.3%,?,?,20µM*
COc1cc(-c2noc(-c3cc4cccc(C)c4oc3=O)n2)cc(OC)c1OC,-0.5%,8.5%,.,.,4.2%
COc1cc(C(=O)Nc2nnc(S(=O)(=O)N(C)c3ccccc3)s2)cc(OC)c1OC,10µM*,-4.1%,.,.,0.0%
CCN(CC)c1ccc2cc(-c3nc(-c4ccccc4F)no3)c(=O)oc2c1,12.6µM*,-25.5%,.,.,?
Cc1ccc(S(=O)(=O)Nc2ccccc2/C=N/c2nc3ccccc3n2C)cc1,3.6%,-5.5%,?,8.2µM*[inhibitor],-0.8%
Cc1ccc(S(=O)(=O)Nc2ccccc2C=Nc2cccc(C)c2C)cc1,0.0%,-8.7%,?,7.31µM*,-2.4%
CCN(CC)c1ccc2cc(-c3nc(-c4cccs4)no3)c(=O)oc2c1,7.08µM*,?,.,.,-923.8%
COc1ccc(N2C(=O)C(CC(=O)Nc3ccccc3)N(CCC3=CCCCC3)C2=O)cc1 (stereo not given),-3.7%,-2.9%,.,.,0.0%
CCCCCC1CCNCC1,.,2.9%,.,.,.
CCN(CC)c1ccc2cc(-c3nc(-c4cc(OC)c(OC)c(OC)c4)no3)c(=O)oc2c1,12.6µM*,?,.,.,?
O=C(COc1ccc2ccccc2c1)NC1CC(=O)N(c2ccccc2)C1 (stereo not given),1.4%,7.1%,.,.,4.3%
Cc1ccc(S(=O)(=O)N2CCN(c3nc(-c4ccc(CN5CCNCC5)s4)nc4ccccc34)CC2)cc1,.,-2.7%,.,.,.
CCOC1=C/C(=C/c2c(N)n3nc(-c4ccccc4)sc3nc2=O)C=CC1=O,2.0%,-16.1%,?,?,8.91µM*
Cc1ccc(S(=O)(=O)Nc2ccccc2C=NNC(=O)c2ccncc2)cc1,.,-7.1%,.,.,0.1%
COC(=O)C1C2CC3c4[nH]c5cc(OC)ccc5c4CCN3CC2CC(OC2CCCCO2)C1OC (stereo not given),.,-9.1%,.,.,11.2µM*
COC1=C/C(=C/c2c(N)n3nc(-c4ccc(C)cc4)sc3nc2=O)C=CC1=O,?,-18.5%,?,?,11.2µM*
Cc1ccc(NC(=O)CO/N=C/c2ccc(N(C)C)cc2)cc1,?,?,-1.1%,19.7%,25.1µM*
CC(C)(C)[C@H]1CCC(=O)N(CCSc2ccc(Br)cc2)CC1,.,-6.0%,.,.,.
COc1cc(C(=O)Nc2nnc(S(=O)(=O)N3CCCCCC3)s2)cc(OC)c1OC,.,-8.4%,-3.1%,-0.1%,-5.2%
COC(=O)[C@H]1[C@H]2C[C@@H]3c4[nH]c5cc(OC)ccc5c4CCN3C[C@H]2C[C@@H](OC(=O)c2cc(OC)c(OC)c(OC)c2)[C@@H]1OC,22.4µM*,-12.9%,?,11.6µM*,?
SMILES,Epigenetic derep,Vif-A3G inh,Rango-impB inh,Rango release inh,Vif-A3F inh
COc1cc(N=Nc2cccc(S(N)(=O)=O)c2)c2ccccc2c1N,31.6µM*,?,7.5%,-24.5%,25.1µM*
CC(OC(=O)/C(C#N)=C/c1ccc(N(C)C)cc1)C(=O)N(C)Cc1ccccc1 (stereo not given),.,?,?,?,22.4µM*
O=[N+]([O-])c1ccc(O)c2ncccc12,6.31µM*,-0.3%,?,12.7%,?
CC(C)(C)n1ncc2c(=O)n(Cc3ccc(F)cc3)cnc21,.,0.3%,.,.,.
COc1cccc(/C=N/NC(=O)c2cc(-c3ccc(C)cc3)n[nH]2)c1O,3.9%,.,.,.,.
CN(C)/[N+]([O-])=N/Oc1ccc([N+](=O)[O-])cc1[N+](=O)[O-],.,-21.8%,.,.,.
N#C/C(=C\c1sc(N2CCOCC2)nc1-c1ccccc1)C(=O)Nc1cccc2ccccc12,12.6µM*,.,.,.,.
